What all share (parameters): species or system human, MV4-11 + K-562 + COLO205 + SK-N-BE2 + OVCAR-8
For test [1], the system named is ADRBK1. To be noted: read-out: apparent Kd, n = 1.
Test [2] has as its system AKT1. The note with it: read-out: apparent Kd, compound concentrations: 100 nM and 1000 nM (sheet 'Samples'), n = 1.
The subject of test [3] is AKT2. To be noted: read-out: apparent Kd, compound concentrations: 100 nM and 1000 nM (sheet 'Samples'), n = 1.
In test [4] the test system is CAMK4. The note with it: read-out: apparent Kd; compound concentrations: 100 nM and 1000 nM (sheet 'Samples'), CATDS: 3.6966464107036197E-2; n = 1.
The subject of test [5] is CSNK1A1. To be noted: read-out: apparent Kd, compound concentrations: 100 nM and 1000 nM (sheet 'Samples'), n = 1.
Test [6] concerns EPHA7. To be noted: read-out: apparent Kd; compound concentrations: 100 nM and 1000 nM (sheet 'Samples'), CATDS: 3.8645316072732999E-2; n = 1.
For test [7], the system named is ILK. The note with it: read-out: apparent Kd; compound concentrations: 100 nM and 1000 nM (sheet 'Samples'), CATDS: 0.14244785973502599; n = 1.
The subject of test [8] is MAP2K1. To be noted: read-out: apparent Kd, compound concentrations: 100 nM and 1000 nM (sheet 'Samples'), n = 1.
The test system of test [9] is MAP2K2. The note with it: read-out: apparent Kd, compound concentrations: 100 nM and 1000 nM (sheet 'Samples'), n = 1.
The subject of test [10] is MAP2K4. To be noted: read-out: apparent Kd; compound concentrations: 100 nM and 1000 nM (sheet 'Samples'), CATDS: 0.186744219541462; n = 1.
In test [11] the test system is MCM5. To be noted: read-out: apparent Kd; compound concentrations: 100 nM and 1000 nM (sheet 'Samples'), CATDS: 3.88707631057994E-2; n = 1.
For test [12], the system named is MYLK3. The note with it: read-out: apparent Kd; compound concentrations: 100 nM and 1000 nM (sheet 'Samples'), CATDS: 3.9755051907905598E-2; n = 1.
Test [13] concerns NNT. To be noted: read-out: apparent Kd, compound concentrations: 100 nM and 1000 nM (sheet 'Samples'), n = 1.
In test [14] the test system is NQO1. To be noted: read-out: apparent Kd, compound concentrations: 100 nM and 1000 nM (sheet 'Samples'), n = 1.
The test system of test [15] is PRKCI. The note with it: read-out: apparent Kd; compound concentrations: 100 nM and 1000 nM (sheet 'Samples'), CATDS: 3.7397105483333901E-2; n = 1.
For test [16], the system named is PYGL. The note with it: read-out: apparent Kd; compound concentrations: 100 nM and 1000 nM (sheet 'Samples'), CATDS: 3.7417156320033999E-2; n = 1.
Test [17] relates to RIOK2. The note with it: read-out: apparent Kd; compound concentrations: 100 nM and 1000 nM (sheet 'Samples'), CATDS: 4.6117723123063198E-2; n = 1.
Test [18] deals with STK11. To be noted: read-out: apparent Kd; compound concentrations: 100 nM and 1000 nM (sheet 'Samples'), CATDS: 4.1841672980442002E-2; n = 1.
For test [19], the system named is STK26. The note with it: read-out: apparent Kd; compound concentrations: 100 nM and 1000 nM (sheet 'Samples'), CATDS: 3.6848584126752397E-2; n = 1.
Test [20] concerns TP53RK. The note with it: read-out: apparent Kd; compound concentrations: 100 nM and 1000 nM (sheet 'Samples'), CATDS: 4.1477973818590801E-2; n = 1.
Test [21] deals with VDAC3. To be noted: read-out: apparent Kd, compound concentrations: 100 nM and 1000 nM (sheet 'Samples'), n = 1.
For test [22], the system named is AKT3. To be noted: read-out: apparent Kd; compound concentrations: 100 nM and 1000 nM (sheet 'Samples'), CATDS: 5.2731999581220101E-2; n = 1.
The subject of test [23] is CDK17. To be noted: read-out: apparent Kd; compound concentrations: 100 nM and 1000 nM (sheet 'Samples'), CATDS: 5.5041868266542698E-2; n = 1.
In test [24] the test system is CDK6. To be noted: read-out: apparent Kd; compound concentrations: 100 nM and 1000 nM (sheet 'Samples'), CATDS: 5.9987442985443201E-2; n = 1.
For test [25], the system named is CDKL5. The note with it: read-out: apparent Kd; compound concentrations: 100 nM and 1000 nM (sheet 'Samples'), CATDS: 5.3023462381207802E-2; n = 1.
The test system of test [26] is MET. The note with it: read-out: apparent Kd; compound concentrations: 100 nM and 1000 nM (sheet 'Samples'), CATDS: 5.0838558886591501E-2; n = 1.
Test [27] deals with PIP4K2C. To be noted: read-out: apparent Kd; compound concentrations: 100 nM and 1000 nM (sheet 'Samples'), CATDS: 5.5359350052651503E-2; n = 1.
The test system of test [28] is PRKAG2. The note with it: read-out: apparent Kd; compound concentrations: 100 nM and 1000 nM (sheet 'Samples'), CATDS: 6.3549748711714801E-2; n = 1.
In test [29] the test system is RAB6A;RAB6B. The note with it: read-out: apparent Kd; compound concentrations: 100 nM and 1000 nM (sheet 'Samples'), CATDS: 6.9234988104968295E-2; n = 1.

Like-named read-outs stand apart in the source and are kept apart here.

For the compound `COc1cc(Nc2ncc3c(C)nc(-c4cccc(C(F)(F)F)c4)n3n2)cc(OC)c1OC` [GW837331X], in test [1] (compound concentrations: 100 nM and 1000 nM (sheet 'Samples'), CATDS: 1), the potency estimated from few doses was 2.01 µM.
Regarding `O=C(NCCCN1CCOC1=O)c1cnc(NCc2cc(Cl)ccc2Cl)nc1NC1CCCC1` [PFE-PKIS_12], in [1] (compound concentrations:100 nM and 1000 nM (sheet 'Samples')), the potency estimated from few doses was 1.11 µM.
As for `COc1cc2ncn(-c3cc(OCc4ccccc4C(F)(F)F)c(C(C)=O)s3)c2cc1OC` [GSK1030059A], the potency estimated from few doses in test [1] (compound concentrations: 100 nM and 1000 nM (sheet 'Samples'), CATDS: 0.14381840818805) was 0.132 µM; in [2] (CATDS: 4.3697981842120898E-2) it was 1.3 µM; in test [3] (CATDS: 4.5438239597783502E-2), 1.18 µM; in test [4], 2.08 µM; in test [5] (CATDS: 3.77728763052241E-2), 1.95 µM; in [6], 1.82 µM. Also, the potency estimated from few doses was 0.134 µM in [7]; 0.128 µM in [8] (CATDS: 0.14670729977766001); 1.19 µM in [9] (CATDS: 4.5160118472274198E-2); 0.0895 µM in test [10]; 1.79 µM in test [11]; 1.67 µM in test [12]. Moreover, the potency estimated from few doses in [13] (CATDS: 5.0059398656859502E-2) is 0.933 µM; in test [14] (CATDS: 4.7880082762824801E-2) it was 1.04 µM; in [15] it was 2.01 µM; in [16], 2 µM; in test [17] it was 1.13 µM; in test [18], 1.45 µM. Further, the results for the potency estimated from few doses in test [19], in test [20] and in test [21] (CATDS: 3.7908226064931903E-2) were 2.1 µM, 1.49 µM and 1.93 µM, respectively.
Consider `N#Cc1c(NC(=O)CN2CCOCC2)sc2c1CCCC2.O=C(O)C(=O)O` [SB-657836-AAA], for which the potency estimated from few doses in [1] (compound concentrations: 100 nM and 1000 nM (sheet 'Samples'), CATDS: 5.9509771658031299E-2) is 1.68 µM; in test [2] (CATDS: 5.9095519599072298E-2) it was 1.7 µM; in test [3] (CATDS: 5.77170152352365E-2) it was 1.79 µM; in test [22], 2.17 µM; in test [23], 1.97 µM; in test [24], 1.65 µM. The potency estimated from few doses is 2.14 µM in test [25]; 2.2 µM in test [5] (CATDS: 5.2392632468863803E-2); 1.98 µM in test [8] (CATDS: 5.50231746712945E-2); 1.15 µM in test [9] (CATDS: 7.31538140973165E-2); 2.37 µM in test [26]; 1.28 µM in test [13] (CATDS: 6.8732534109556695E-2). The potency estimated from few doses in test [14] (CATDS: 6.20542756151947E-2) was 1.55 µM; in test [27], 1.95 µM; in test [28] it was 1.48 µM; in test [29], 1.26 µM; in test [21] (CATDS: 6.3375606463047907E-2) it was 1.49 µM.

Source of the values: PMC11062922 (Nature Chemical Biology, 2023).
